Assay results reported in PubChem BioAssay.
Calls of active or inactive are those of the source.

Key:
[1] = binders of probe aFSTL3 on microarray, primary screen, stem cell growth factor project, biochemical, small-molecule microarray, fluorescence 635/667 (AID 1064); conditions: higher = more signal;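 further: measures binding of the biotinylated anti-FSTL3 antibody to printed compounds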
[2] = binders from COS7 lysate, DM2A8 probe, primary screen, torsin A project, cell lysate, small-molecule microarray, fluorescence 635/667 (AID 1065); conditions: higher = more signal, COS7 lysate expressing mutant human TOR1A
[3] = binders of probe aFGF2 on microarray, primary screen, stem cell growth factor project, biochemical, small-molecule microarray, fluorescence 635/667 (AID 1067); conditions: higher = more signal;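 further: measures binding of biotinylated aFGF2 protein to printed compounds on slides; z-score merges feature fluorescence and signal-to-noise across triplicate slides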
[4] = binders of probe aFGF10 on microarray, primary screen, stem cell growth factor project, biochemical, small-molecule microarray, fluorescence 635/667 (AID 1071); conditions: higher = more signal;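 further: score merges 667 nm spot intensity and signal to noise from triplicate slides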
[5] = biological target: Neurogenic locus notch homolog protein 2 (Homo sapiens) (UniProt Q04721); test: Notch2 binders on small-molecule microarrays, primary screen, biochemical, small-molecule microarray, 635 nm fluorescence, stem cell growth factors (AID 1073); conditions: Notch2 binding, higher = more signal
[6] = biological target: Pro-neuregulin-1, membrane-bound isoform (Homo sapiens) (UniProt Q02297); test: NRG1 binders on small-molecule microarrays, primary screen, psychiatric disease protein project, biochemical, small-molecule microarray, fluorescence 635/667 (AID 1075); conditions: NRG1 binding, 635 nm fluorescence, higher = more signal;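 further: score combines 667 nm spot fluorescence with signal to noise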
[7] = system: Neuregulin-1 EGF-like domain; test: binders of neuregulin-1 EGF-like domain, primary screen, biochemical, small-molecule microarray, 635 nm fluorescence (AID 1081); conditions: small-molecule microarray binding, higher = more signal;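 further: binding of the protein to compounds printed on small-molecule microarray slides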
[8] = FRG1 promoter luciferase signal modulators, primary screen, FRG1 inhibition for FSHD, cell-based, C2C12 myotubes, firefly/Renilla luciferase, luminescence (AID 1084); conditions: higher = more signal, called active from +8 up or from −8 down
[9] = binders of probe aFST on microarray, primary screen, stem cell growth factor project, biochemical, small-molecule microarray, fluorescence 635/667 (AID 1086); conditions: higher = more signal;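 further: score merges 667 nm fluorescence with signal-to-noise of each printed compound spot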
[10] = binders of probe aHhip on microarray, primary screen, stem cell growth factor project, biochemical, small-molecule microarray, fluorescence 635/667 (AID 1087); conditions: higher = more signal;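 further: score merges spot fluorescence at 667nm with spot signal to noise ratio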

Chain of Neurogenic locus notch homolog protein 2 (Homo sapiens) (Q04721 whole entry, looked up, canonical isoform): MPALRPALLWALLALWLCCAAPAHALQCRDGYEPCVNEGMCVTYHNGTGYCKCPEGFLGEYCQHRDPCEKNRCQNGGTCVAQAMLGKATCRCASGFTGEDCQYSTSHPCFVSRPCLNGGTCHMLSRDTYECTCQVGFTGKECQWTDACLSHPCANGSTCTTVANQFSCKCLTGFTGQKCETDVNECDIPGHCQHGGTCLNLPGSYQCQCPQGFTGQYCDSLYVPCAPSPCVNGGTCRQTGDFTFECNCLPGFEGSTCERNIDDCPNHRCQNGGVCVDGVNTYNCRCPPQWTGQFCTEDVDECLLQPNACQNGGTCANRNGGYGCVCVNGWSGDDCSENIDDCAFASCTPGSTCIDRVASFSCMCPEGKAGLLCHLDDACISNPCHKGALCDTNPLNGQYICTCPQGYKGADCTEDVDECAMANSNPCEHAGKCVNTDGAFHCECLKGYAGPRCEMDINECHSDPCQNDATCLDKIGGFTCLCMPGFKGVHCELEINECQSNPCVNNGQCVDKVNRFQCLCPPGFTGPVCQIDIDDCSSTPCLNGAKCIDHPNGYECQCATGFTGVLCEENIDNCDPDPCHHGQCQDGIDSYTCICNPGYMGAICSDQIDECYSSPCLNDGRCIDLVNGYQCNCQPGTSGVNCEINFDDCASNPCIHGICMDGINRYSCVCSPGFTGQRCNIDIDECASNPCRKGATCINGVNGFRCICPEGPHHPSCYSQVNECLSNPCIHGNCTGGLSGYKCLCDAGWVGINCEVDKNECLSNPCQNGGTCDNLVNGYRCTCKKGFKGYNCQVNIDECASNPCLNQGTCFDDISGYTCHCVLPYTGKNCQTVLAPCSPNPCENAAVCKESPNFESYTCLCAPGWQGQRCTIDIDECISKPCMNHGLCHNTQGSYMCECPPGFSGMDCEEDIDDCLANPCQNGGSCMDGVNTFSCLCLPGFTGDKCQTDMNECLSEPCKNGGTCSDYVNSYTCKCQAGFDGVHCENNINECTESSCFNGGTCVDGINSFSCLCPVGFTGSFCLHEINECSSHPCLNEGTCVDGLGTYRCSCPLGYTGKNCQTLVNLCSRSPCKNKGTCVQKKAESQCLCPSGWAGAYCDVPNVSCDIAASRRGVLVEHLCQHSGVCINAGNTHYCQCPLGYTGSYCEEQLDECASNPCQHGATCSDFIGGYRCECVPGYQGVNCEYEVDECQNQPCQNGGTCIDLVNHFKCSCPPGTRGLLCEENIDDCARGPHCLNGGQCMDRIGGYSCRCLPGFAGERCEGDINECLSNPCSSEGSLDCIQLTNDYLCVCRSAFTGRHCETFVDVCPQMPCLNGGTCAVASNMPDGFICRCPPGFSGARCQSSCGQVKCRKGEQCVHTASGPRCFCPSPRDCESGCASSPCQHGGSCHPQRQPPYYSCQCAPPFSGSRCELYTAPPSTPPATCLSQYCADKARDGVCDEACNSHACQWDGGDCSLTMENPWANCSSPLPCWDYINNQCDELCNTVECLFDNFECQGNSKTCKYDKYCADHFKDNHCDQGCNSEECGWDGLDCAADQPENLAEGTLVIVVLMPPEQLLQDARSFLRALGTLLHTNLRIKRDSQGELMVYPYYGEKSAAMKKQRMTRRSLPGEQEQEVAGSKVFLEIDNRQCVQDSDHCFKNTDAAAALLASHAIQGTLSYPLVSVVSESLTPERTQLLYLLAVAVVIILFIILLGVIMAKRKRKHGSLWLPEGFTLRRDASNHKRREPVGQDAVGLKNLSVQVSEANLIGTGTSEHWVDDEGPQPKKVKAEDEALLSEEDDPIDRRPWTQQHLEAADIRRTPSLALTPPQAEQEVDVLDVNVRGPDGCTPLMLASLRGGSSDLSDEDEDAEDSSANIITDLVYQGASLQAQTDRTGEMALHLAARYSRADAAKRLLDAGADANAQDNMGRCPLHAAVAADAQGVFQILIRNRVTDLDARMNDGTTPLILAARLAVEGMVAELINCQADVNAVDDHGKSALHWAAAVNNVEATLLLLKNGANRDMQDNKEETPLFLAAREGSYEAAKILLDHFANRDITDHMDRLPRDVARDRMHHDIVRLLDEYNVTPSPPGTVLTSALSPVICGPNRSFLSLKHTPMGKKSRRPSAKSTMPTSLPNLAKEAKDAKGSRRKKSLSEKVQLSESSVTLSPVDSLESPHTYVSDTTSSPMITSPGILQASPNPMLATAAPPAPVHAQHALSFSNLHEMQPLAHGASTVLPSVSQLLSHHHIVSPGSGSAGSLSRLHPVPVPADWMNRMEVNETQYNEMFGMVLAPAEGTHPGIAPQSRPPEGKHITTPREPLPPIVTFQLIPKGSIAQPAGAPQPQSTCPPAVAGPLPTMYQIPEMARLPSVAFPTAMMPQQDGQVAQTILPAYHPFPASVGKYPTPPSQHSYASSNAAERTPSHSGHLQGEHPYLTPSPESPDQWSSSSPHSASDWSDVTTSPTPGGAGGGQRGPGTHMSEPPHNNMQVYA
Chain of Pro-neuregulin-1, membrane-bound isoform (Homo sapiens) (Q02297 whole entry, looked up, the tested form may be a part, canonical isoform): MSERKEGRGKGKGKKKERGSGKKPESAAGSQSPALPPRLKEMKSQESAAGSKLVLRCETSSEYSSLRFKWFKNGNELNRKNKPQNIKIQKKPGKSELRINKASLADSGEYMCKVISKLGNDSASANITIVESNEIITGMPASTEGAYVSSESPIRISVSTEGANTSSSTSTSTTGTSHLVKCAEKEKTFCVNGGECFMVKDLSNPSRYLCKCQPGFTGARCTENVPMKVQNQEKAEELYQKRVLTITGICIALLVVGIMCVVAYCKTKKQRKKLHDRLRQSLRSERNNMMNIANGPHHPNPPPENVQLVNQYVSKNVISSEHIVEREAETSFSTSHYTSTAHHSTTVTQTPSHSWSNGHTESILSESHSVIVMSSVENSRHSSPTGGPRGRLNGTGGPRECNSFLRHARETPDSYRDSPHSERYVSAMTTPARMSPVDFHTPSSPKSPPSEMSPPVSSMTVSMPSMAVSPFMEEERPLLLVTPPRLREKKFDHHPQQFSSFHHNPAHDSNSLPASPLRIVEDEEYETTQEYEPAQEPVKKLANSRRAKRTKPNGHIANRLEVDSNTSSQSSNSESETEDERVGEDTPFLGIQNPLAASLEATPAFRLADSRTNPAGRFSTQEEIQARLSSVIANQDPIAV

| Structure (SMILES) | composite z-score [1] | composite z-score [2] | composite z-score [3] | composite z-score [4] | composite z-score [5] | composite z-score [6] | composite z-score [7] | z-score [8] | composite z-score [9] | composite z-score [10] |
| --- | --- | --- | --- | --- | --- | --- | --- | --- | --- | --- |
| COc1ccc([Si](C)(C)[C@@H]2[C@@H](CCO)O[C@]3(C(=O)N(Cc4cccc(N5CCOC5=O)c4)c4ccccc43)[C@H]2C)cc1 | 0.0806 | 0.229 | -0.0704 | 0.289 | 1.03 | 0.775 | 0.953 | -1.65 (inactive) | 0.0855 | -0.156 |
| C[N+](C)(C)CCCC[C@@H]1NC(=O)[C@H]2C[C@@H](C(=O)NCCCCCCNC(=O)CS)[C@@H](c3ccc(O)cc3)N2C1=O | 0.312 | 2 | -0.131 | -0.457 | -1.36 | 1.7 | 1.41 | -0.395 (inactive) | -0.39 | -0.0994 |
| O=C1OCC=C[C@H]2OC34C=CCN(CCN5CCOCC5)C(=O)[C@H]3N(CCO)C(=O)[C@@H]4[C@@H]12 (stereo not given in full) | -0.341 | -0.483 | -0.0985 | -0.659 | -0.273 | 0.605 | 0.242 | 1.02 (inactive) | -0.218 | -0.412 |
| O=C(O)[C@H](Cc1ccccc1)n1cc(-c2ccccc2)nn1 | -0.37 | -0.104 | -0.0583 | 0.399 | 0.533 | 0.0865 | 0.871 | 1.33 (inactive) | 0.328 | -0.181 |
| COCC(=C=CC[C@H](O)c1ccccc1OCCO)CCO | -0.2 | 0.32 | -0.0747 | 0.225 | -0.626 | 1.24 | 0.857 | 0.212 (inactive) | -0.0019 | 0.0373 |
| COc1ccc([Si](C)(C)[C@@H]2[C@@H](CC(=O)N3CCC[C@H]3CO)O[C@]3(C(=O)N(Cc4cccc(I)c4)c4ccccc43)[C@H]2C)cc1 | 0.07 | 1.29 | -0.137 | 0.192 | 1.08 | 0.916 | 1.17 | -1.06 (inactive) | 0.453 | -0.0994 |
| CN(C)CCCCCCNC(=O)[C@@H]1C[C@@H]2C(=O)N[C@@H](CCCC[N+](C)(C)C)C(=O)N2[C@@H]1c1ccc(O)cc1 | -0.725 | 0.601 | -0.183 | -0.0779 | -1.07 | 0.334 | 1.25 | 4.62 (inactive) | -0.334 | -0.865 |
| COCC(=C=CC[C@@H](O)c1ccc(OCCO)cc1)C[C@@H](O)c1ccccn1 | -0.212 | -0.116 | -0.0633 | 0.923 | 0.687 | 1 | 1.24 | 1.33 (inactive) | 0.423 | -0.236 |
| Cc1ccc(S[C@]2(C(=O)O)CC(=O)N(C(C)C)[C@@H]2c2ccc(CO)cc2)cc1 | 0.125 | 0.552 | -0.172 | -0.0563 | -0.445 | -0.226 | 0.751 | -0.175 (inactive) | -0.735 | -0.189 |
| NC(=O)[C@@H]1[C@H]2C(=O)O[C@H](c3ccccc3)[C@H](c3ccccc3)N2[C@H](c2ccc(O)cc2)[C@@]12C(=O)Nc1ccc(C#CC3=CCCCC3)cc12 | -0.542 | 0.103 | -0.222 | 0.604 | -0.173 | 1.68 | 1.15 | 0.009 (inactive) | -0.21 | -0.357 |
| N#Cc1ccc(C(O)C2C=CC3C(=O)N(c4ccccc4)C(=O)C3N2Nc2ccccc2F)cc1 (stereo not given) | -0.367 | 0.362 | 0.315 | 0.936 | 1.37 | 1.24 | -0.0077 | 0.372 (inactive) | 0.716 | -0.0994 |
| COc1ccc(C(=O)Nc2ccc(CN3C(=O)[C@]4(O[C@H](CC(=O)N5CCC[C@H]5CO)[C@@H]([Si](C)(C)c5ccc(OC)cc5)[C@@H]4C)c4ccccc43)cc2)cc1 | -0.332 | 0.355 | -0.0715 | 0.656 | 0.351 | 1.42 | 1.31 | -1.54 (inactive) | -0.0939 | 0.0749 |
| COCCOC(=O)N1C(=O)[C@@]2(c3ccccc31)[C@H](C(=O)N1CCCCCCC1)[C@H]1C(=O)O[C@H](c3ccccc3)[C@H](c3ccccc3)N1[C@@H]2c1ccc(OCCO)cc1 | 4.16 | 2.62 | 1.09 | 1.49 | 1.75 | 2.93 | 1.5 | -1.64 (inactive) | 3.82 | 3.98 |
| CCOC(=O)C[C@H]1[C@H](OC(=O)c2ccc(C(=O)c3ccccc3)cc2)[C@@H](NC(=O)Cc2ccc(OC)cc2)c2cc(OCCCO)ccc2N1C(=O)c1ccc2ccccc2n1 | -0.537 | 0.0267 | -0.0887 | 0.371 | 0.298 | 0.843 | 0.325 | -2.62 (inactive) | 0.612 | -0.0994 |
| O=C1C2C=CC(C(O)c3cc(C(F)(F)F)cc(C(F)(F)F)c3)N(Nc3ccccc3)C2C(=O)N1c1ccccc1 (stereo not given) | 0.281 | 1.2 | -0.0064 | 0.35 | 0.649 | 1.8 | 1.12 | 0.995 (inactive) | 0.664 | -0.0994 |
| COCCOC(=O)N1C(=O)[C@@]2(c3cc(C#Cc4ccc(OC)cc4)ccc31)[C@H](c1ccc(O)cc1)N1[C@H](c3ccccc3)[C@H](c3ccccc3)OC(=O)[C@H]1[C@@H]2C(=O)Nc1nc2ccccc2s1 | -0.304 | 0.262 | -0.0724 | 0.554 | 1.29 | 1.06 | 1.24 | 2.63 (inactive) | 0.251 | -0.249 |
